Shown are actives, neighbours in structure and some others; about 18% of the full set was active somewhere.
KAT2A inh = inhibitors of human GCN5L2 histone acetyltransferase. Q92830. GCN5L2 HAT assay, ThioGlo1 CoA-SH fluorescence. Potency, µM (series often up to 58.9 µM), most hits filed as inhibitors. hit rate 0.21% among 390,000. AID 504327
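Enzyme at 20nM final was mixed with library compounds for 15 min at room temperature. Peptide H3(1-25) at 75uM, acetyl-CoA at 70uM and ThioGlo1 at 50uM were then added. Plates were read immediately and after 20 min (Ex340nm/Em540nm).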
PLK1 PBD inh = blocks phosphopeptide binding to human PLK1 polo-box domain; P53350; Plk1 PBD binding of FITC phosphopeptide, fluorescence polarization; Potency, µM, most hits filed as inhibitors; hit rate 2.8% among 360,000; AID 720504; further: series mostly up to about 57 µM; nearly all actives have a fitted effect of over 65% in size
DT40 TDP1 CPT = DT40-hTDP1 cell growth loss with CPT. AID 686979. chicken DT40 Tdp1-/-;hTDP1 cells + 20 nM CPT, ATP luminescence, 48 h. Potency, µM (titrated, usually from 46.2 µM), most hits filed as inhibitors. hit rate 12% among 420,000; further: nearly all actives have a fitted effect of over 55% in size
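Chicken DT40 Tdp1-/- cells complemented with human TDP1, 400 cells/well, exposed to compounds plus 20 nM camptothecin for at least 48 h at 37 C; viability read as ATP content by CellTiter-Glo luminescence.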
VDR inh = vitamin D3 receptor (human) inhibition | P11473 | VDR-SRC2-3 peptide fluorescence polarization, 2 h | Potency, µM, usual class: inhibitors | hit rate 0.93% among 400,000 | AID 504847
Target sequence (P11473 whole entry, looked up): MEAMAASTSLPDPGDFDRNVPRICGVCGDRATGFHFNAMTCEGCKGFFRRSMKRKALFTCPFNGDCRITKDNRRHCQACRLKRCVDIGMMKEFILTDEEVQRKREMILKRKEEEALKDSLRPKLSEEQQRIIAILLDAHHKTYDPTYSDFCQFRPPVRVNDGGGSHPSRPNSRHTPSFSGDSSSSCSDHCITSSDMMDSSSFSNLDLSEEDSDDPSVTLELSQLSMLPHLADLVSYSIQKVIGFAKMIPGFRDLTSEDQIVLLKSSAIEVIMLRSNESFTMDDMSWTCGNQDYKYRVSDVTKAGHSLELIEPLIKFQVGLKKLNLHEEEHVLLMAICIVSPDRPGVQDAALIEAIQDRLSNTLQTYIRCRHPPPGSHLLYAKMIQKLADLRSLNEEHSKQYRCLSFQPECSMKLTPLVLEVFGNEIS
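The screen uses fluorescence polarization to detect compounds that interfere with recruitment of the SRC2-3 coactivator peptide to VDR; plates are read after 2 h at room temperature.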
TDP1 inh = inhibitors of human tyrosyl-DNA phosphodiesterase TDP1 | recombinant TDP1, AlphaScreen DNA substrate cleavage | Potency, µM (series often up to 130 µM), hits mostly inhibitors | hit rate 0.28% among 350,000 | Q9NUW8; further: nearly all actives have a fitted effect of over 40% in size
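Recombinant human Tdp1 (E. coli-expressed, 1 nM final) preincubated with compounds 15 min at room temperature, then 5'-biotin/3'-phosphotyrosine-FITC DNA substrate (15 nM final) added for 5 min. AlphaScreen beads (10 ug/ml final) added 10 min; cleavage lowers signal.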
DT40 TDP1 no CPT = qHTS for Inhibitors of human tyrosyl-DNA phosphodiesterase 1 (TDP1): qHTS in cells in absence of CPT | hit rate 15% among 420,000 | Potency, µM (highest dose often 46.2 µM), most hits filed as inhibitors | DT40 Tdp1-/- hTDP1 cells, no CPT, ATP luminescence, 48 h; further: nearly all actives have a fitted effect of over 55% in size
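Seeded 400 DT40-hTDP1 cells/well (vehicle DMSO, no 20 nM CPT); pinned compounds; ≥48 hr at 37 °C; CellTiter-Glo luminescence as viability measure.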
Of the large screens only hits and unclear results are named; the others gave an inactive call. The call rests on the fitted dose curve; in most records, active means well fitted curve in the direction sought with a large enough effect; inconclusive means small, poorly fitted or top-dose-only effect, or another doubt; inactive means no such curve, though single readings can be large; an effect the other way counts as inactive or inconclusive.

N#Cc1c(-c2ccccc2)cc(-c2ccccc2)nc1SCC(O)CS(=O)(=O)Cc1ccc(Cl)cc1 (configuration not stated)	KAT2A inh inconclusive, DT40 TDP1 CPT 8.2µM, VDR inh 28.2µM, DT40 TDP1 no CPT 3.26µM (no result: PLK1 PBD inh)
COc1ccccc1NC(=O)NC1(C(=O)N2CCC(C)CC2)CCCCC1	none
CC1CCc2c(sc(NC(=O)C3c4ccccc4Oc4ccccc43)c2C(=O)OC(C)C)C1 (configuration not stated)	none (no result: PLK1 PBD inh)
COc1ccc(-c2cc(-c3ccccc3)c(C#N)c(SCC(O)CS(=O)(=O)Cc3ccc(Cl)cc3)n2)cc1 (configuration not stated)	DT40 TDP1 no CPT inconclusive (no result: PLK1 PBD inh)
O=C(C1=C[C@H](c2ccc(Br)cc2)C[C@H](OCCCCO)O1)N1CCN(Cc2ccc3c(c2)OCO3)CC1	DT40 TDP1 CPT 18µM, DT40 TDP1 no CPT 16µM
S=c1[nH]nc(SCc2ccccc2)c2[nH]cnc12	PLK1 PBD inh inconclusive, DT40 TDP1 CPT inconclusive, DT40 TDP1 no CPT 4.6µM (no result: KAT2A inh, TDP1 inh)
COc1cccc(NC(=O)c2c(N3CCCC3=O)c3cc(C)ccc3n2C)c1	none (no result: PLK1 PBD inh, DT40 TDP1 CPT, DT40 TDP1 no CPT)
CCCCC(=O)NC(c1ccc(N(C)C)cc1)c1ccc2cccnc2c1O (configuration not stated)	PLK1 PBD inh 27µM, DT40 TDP1 CPT 1µM, DT40 TDP1 no CPT 0.73µM (no result: TDP1 inh)
Cc1ccc(S(=O)(=O)Cc2nc(-c3ccc(C(=O)NCc4ccccc4F)cc3)oc2C)cc1	KAT2A inh 25µM (no result: PLK1 PBD inh, DT40 TDP1 CPT, DT40 TDP1 no CPT)
O=C(NCc1ccccc1CN1CCCC1)c1ccc(S(=O)(=O)Nc2ccccc2F)cc1	DT40 TDP1 no CPT inconclusive (no result: KAT2A inh, VDR inh, TDP1 inh)
COc1ccc(C(=O)c2oc3ccc(OC)cc3c2N)cc1	DT40 TDP1 CPT inconclusive, DT40 TDP1 no CPT 16µM
COc1ccc(NC(=O)c2ccccc2[N+](=O)[O-])cc1	none
Cc1cc(C)nc(NS(=O)(=O)c2ccc(NC(=O)COc3ccc(Cl)cc3C)cc2)n1	DT40 TDP1 CPT inconclusive, DT40 TDP1 no CPT 18µM (no result: PLK1 PBD inh)
O=C(CN1C(=O)/C(=C\c2cccc(Cl)c2)Sc2ccccc21)NCCCN1CCOCC1	DT40 TDP1 CPT 23µM, DT40 TDP1 no CPT 23µM
Cc1ccc(-n2c(SCC(=O)N3CCCc4ccccc43)nc3c([nH]c4ccccc43)c2=O)cc1	none (no result: PLK1 PBD inh)
CCc1ccc(CNC(=O)c2ccc(-c3nc(CS(=O)(=O)c4ccccc4)c(C)o3)cc2)cc1	DT40 TDP1 CPT 15µM, DT40 TDP1 no CPT inconclusive (no result: PLK1 PBD inh)
CCSc1nc2c([nH]c3ccccc32)c(=O)n1-c1ccc(OC)cc1	none (no result: PLK1 PBD inh)
CN1[C@@H](Cc2ccccc2)COc2cc(N3CCSCC3)ccc2S1(=O)=O	DT40 TDP1 CPT inconclusive, DT40 TDP1 no CPT 16µM (no result: KAT2A inh, VDR inh, TDP1 inh)
CCCC(C)NC(=O)CSc1nc(-c2ccccc2)cn1N (configuration not stated)	PLK1 PBD inh 26.7µM, DT40 TDP1 CPT inconclusive, DT40 TDP1 no CPT inconclusive
COc1ccc(C(=O)N2CCC(C(=O)Nc3ccc(Cl)cc3)CC2)cc1	DT40 TDP1 CPT 5.8µM, DT40 TDP1 no CPT inconclusive (no result: PLK1 PBD inh, TDP1 inh)
NC(C(=O)O)C(O)c1ccc(O)c(O)c1 (configuration not stated)	KAT2A inh 14µM, VDR inh inconclusive (no result: PLK1 PBD inh, DT40 TDP1 CPT, TDP1 inh, DT40 TDP1 no CPT)
CCOC(=O)c1c(C)oc2nc(C)nc(N3CCN(c4ccccc4)CC3)c12	DT40 TDP1 CPT 9.2µM, DT40 TDP1 no CPT 14.6µM (no result: PLK1 PBD inh)
Cc1ccc(C2CC(c3cccc(C)c3)n3ncnc3N2)cc1 (configuration not stated)	DT40 TDP1 CPT 15µM, VDR inh inconclusive, DT40 TDP1 no CPT inconclusive
CC(C)C(=O)NC(=S)Nc1ccccc1N1CCN(C(=O)c2ccc(Cl)cc2)CC1	DT40 TDP1 CPT inconclusive, DT40 TDP1 no CPT 16.4µM
COc1ccc(-c2onc(C)c2C)cc1S(=O)(=O)NCC(C)c1ccccc1 (configuration not stated)	DT40 TDP1 CPT inconclusive, DT40 TDP1 no CPT inconclusive (no result: PLK1 PBD inh)
O=C(CS(=O)(=O)c1c[nH]c2ccccc12)NC1CCCCC1	none
O=P(O)(O)C(O)(Cn1ccnc1)P(=O)(O)O	none (no result: PLK1 PBD inh)
Cc1cnc(SCc2ccccn2)nc1C1CCCN(Cc2ccsc2)C1 (configuration not stated)	DT40 TDP1 CPT 14.6µM, DT40 TDP1 no CPT 14.6µM (no result: KAT2A inh, PLK1 PBD inh, VDR inh, TDP1 inh)
O=C(NCCc1csc2nc(-c3ccc(F)cc3)nn12)c1ccco1	DT40 TDP1 CPT inconclusive, DT40 TDP1 no CPT 16µM (no result: PLK1 PBD inh)
CC1CCN(S(=O)(=O)c2ccc([N+](=O)[O-])cc2)CC1	none (no result: TDP1 inh)
COc1ccc(CNCCC(c2ccc3c(c2)OCO3)c2ccccc2OC)cc1 (configuration not stated)	DT40 TDP1 CPT 6.51µM, DT40 TDP1 no CPT 2.91µM (no result: PLK1 PBD inh, TDP1 inh)
CN(C(=O)c1ccccc1C(=O)OCC(=O)Nc1ccccc1)c1ccccc1	none
COc1ccc(CN2CCN(C(=O)c3ccc(CNS(=O)(=O)c4ccc(C)cc4)cc3)CC2)c(OC)c1OC	KAT2A inh inconclusive, DT40 TDP1 CPT 13µM, DT40 TDP1 no CPT 13µM
CN(C)C(=S)Nc1ccc([N+](=O)[O-])cc1	none
O=C(C[C@@H]1C=C[C@@H](NC(=O)c2cccnc2)[C@@H](CO)O1)NCc1ccncn1	none (no result: KAT2A inh, VDR inh, TDP1 inh)
Cc1ccc(-n2ncc3c(NCc4ccco4)ncnc32)cc1C	none
CC(=O)c1ccc(NC(=O)N2C3CCC2CC(O)(c2cccnc2)C3)cc1 (configuration not stated)	none
Cc1ccc(-c2nc(NC(=O)CSc3nnc4scc(-c5ccccc5)n34)ns2)cc1	PLK1 PBD inh inconclusive, DT40 TDP1 CPT 18µM, DT40 TDP1 no CPT 21µM (no result: TDP1 inh)
COc1ccc(Cl)cc1NC(=O)CSC1=Nc2ccccc2C2=NC(CC(=O)NCc3ccc4c(c3)OCO4)C(=O)N12 (configuration not stated)	DT40 TDP1 CPT inconclusive, DT40 TDP1 no CPT inconclusive (no result: PLK1 PBD inh)
O=c1[nH]c(=O)n(Cc2ccccc2)c2c1C(C(F)(F)F)(C(F)(F)F)N=C(c1ccco1)N2	DT40 TDP1 CPT inconclusive, DT40 TDP1 no CPT inconclusive
O=C1CN(C(=O)c2ccccc2)C(c2ccccc2)c2cc(F)ccc2N1 (configuration not stated)	none (no result: TDP1 inh)
CCc1nc2ccccc2n2c(-c3ccccc3)c3c(=O)n(C)c(=O)n(C)c3c12	DT40 TDP1 CPT 15µM, DT40 TDP1 no CPT 21µM (no result: PLK1 PBD inh)
Cc1coc2cc3oc(=O)c(CCC(=O)NCc4ccccc4Cl)c(C)c3cc12	none (no result: PLK1 PBD inh)

Compound activity from PubChem.
